Results taken from the supplement of paper PMC10849652.
About 8,800 targets were measured; listed, in parts, are those with a hit and a random draw of the rest. About 0.5% of all pairs of compound and target were hits. A number with no mark means an inactive call.

What was measured:
Experiment in all cases: log2 fold change, soluble protein after heating vs DMSO (PISA); higher = thermal stabilisation; K562 lysate, 10 uM; active = over 0.2 and 3.5 SD of the protein, either way, in both replicates (recomputed)
nilotinib = compound: Cc1cn(-c2cc(NC(=O)c3ccc(C)c(Nc4nccc(-c5cccnc5)n4)c3)cc(C(F)(F)F)c2)cn1 [nilotinib]
Summary of the method: (§1)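 Soluble protein was defined as the supernatant remaining after 21,000xg for 90 min, following pooling of heated aliquots and adjustment to 0.5% NP-40 at 4°C. Before that, crude K562 extract at 1 mg/mL protein in PBS pH 7.4 with 1 mM MgCl2 was treated with 10 μM compound for 30 min and heated for 3 min across 48°C-58°C. Quantification used TMTpro 16plex LC-MS/MS with channel sums equalised, and values are log-two fold changes in thermal stability relative to solvent controls from duplicates.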

[1] = compound: Cc1nc(Nc2n[nH]c3c2CN(C(=O)N[C@H](CN(C)C)c2ccccc2)C3(C)C)c2sccc2n1
Summary of the method: as §1

dasatinib = compound: Cc1nc(Nc2ncc(C(=O)Nc3c(C)cccc3Cl)s2)cc(N2CCN(CCO)CC2)n1 [dasatinib]
Summary of the method: as §1

[2] = compound: Cc1ncc(-c2ccnc(Nc3ccc(S(C)(=O)=O)cc3)n2)n1C(C)C
Summary of the method: as §1

[3] = compound: Cn1cc(-c2ccc3c(c2)CCN3C(=O)Cc2cccc(C(F)(F)F)c2)c2c(N)ncnc21
Summary of the method: as §1

quisinostat = compound: Cn1cc(CNCC2CCN(c3ncc(C(=O)NO)cn3)CC2)c2ccccc21 [quisinostat]
Summary of the method: as §1

tipifarnib = compound: Cn1cncc1[C@@](N)(c1ccc(Cl)cc1)c1ccc2c(c1)c(-c1cccc(Cl)c1)cc(=O)n2C [tipifarnib]
Summary of the method: as §1

[4] = compound: NC(=O)Nc1cc(-c2cccc(F)c2)sc1C(=O)N[C@H]1CCCNC1
Summary of the method: as §1

[5] = compound: NC(=O)c1cnc(N[C@@H]2CCCC[C@@H]2N)nc1Nc1cccc(-n2nccn2)c1
Summary of the method: as §1

[6] = compound: NC1(c2ccc(-c3nc4ccn5c(=O)[nH]nc5c4cc3-c3ccccc3)cc2)CCC1
Summary of the method: as §1

[7] = compound: NCC(=O)Nc1ccc(-n2nc(C(F)(F)F)cc2-c2ccc3c(ccc4ccccc43)c2)cc1
Summary of the method: as §1

vorinostat = compound: O=C(CCCCCCC(=O)Nc1ccccc1)NO [vorinostat]
Summary of the method: as §1

silmitasertib = compound: O=C(O)c1ccc2c(c1)nc(Nc1cccc(Cl)c1)c1ccncc12 [silmitasertib]
Summary of the method: as §1

[8] = compound: O=C1NC(=O)C(c2cnc3ccccn23)=C1c1cn2c3c(cc(F)cc13)CN(C(=O)N1CCCCC1)CC2
Summary of the method: as §1

entospletinib = compound: c1cn2cc(-c3ccc4cn[nH]c4c3)nc(Nc3ccc(N4CCOCC4)cc3)c2n1 [entospletinib]
Summary of the method: as §1

Chain of UniProt Q86UV5 (Q86UV5 whole entry, looked up): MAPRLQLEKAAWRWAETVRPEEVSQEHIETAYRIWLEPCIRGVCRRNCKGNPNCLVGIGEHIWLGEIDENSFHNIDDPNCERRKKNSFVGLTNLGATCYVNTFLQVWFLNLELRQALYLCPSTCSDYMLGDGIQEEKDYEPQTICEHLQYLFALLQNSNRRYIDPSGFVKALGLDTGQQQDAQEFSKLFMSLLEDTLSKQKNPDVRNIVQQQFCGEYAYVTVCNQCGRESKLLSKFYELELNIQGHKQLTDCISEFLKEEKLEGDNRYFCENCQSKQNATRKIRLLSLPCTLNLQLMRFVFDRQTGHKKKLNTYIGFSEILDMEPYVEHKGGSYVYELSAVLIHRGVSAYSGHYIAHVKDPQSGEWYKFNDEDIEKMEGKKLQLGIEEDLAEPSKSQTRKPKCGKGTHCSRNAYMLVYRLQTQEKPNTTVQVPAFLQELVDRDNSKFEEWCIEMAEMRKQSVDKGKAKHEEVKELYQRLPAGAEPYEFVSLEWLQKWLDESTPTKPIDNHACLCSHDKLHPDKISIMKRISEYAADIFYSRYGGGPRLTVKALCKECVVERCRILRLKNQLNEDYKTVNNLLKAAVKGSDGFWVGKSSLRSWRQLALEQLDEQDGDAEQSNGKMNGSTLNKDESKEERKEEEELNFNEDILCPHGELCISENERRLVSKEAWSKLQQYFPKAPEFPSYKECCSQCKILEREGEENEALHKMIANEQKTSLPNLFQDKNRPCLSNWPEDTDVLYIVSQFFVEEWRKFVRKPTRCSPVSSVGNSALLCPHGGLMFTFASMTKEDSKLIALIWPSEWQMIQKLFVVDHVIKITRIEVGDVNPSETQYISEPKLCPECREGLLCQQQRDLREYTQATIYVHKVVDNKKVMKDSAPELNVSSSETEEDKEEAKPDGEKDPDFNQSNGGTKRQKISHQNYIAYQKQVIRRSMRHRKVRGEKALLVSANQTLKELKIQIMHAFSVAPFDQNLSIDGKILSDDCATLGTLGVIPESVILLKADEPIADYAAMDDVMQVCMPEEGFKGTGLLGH
Chain of UniProt O15014 (O15014 whole entry, looked up): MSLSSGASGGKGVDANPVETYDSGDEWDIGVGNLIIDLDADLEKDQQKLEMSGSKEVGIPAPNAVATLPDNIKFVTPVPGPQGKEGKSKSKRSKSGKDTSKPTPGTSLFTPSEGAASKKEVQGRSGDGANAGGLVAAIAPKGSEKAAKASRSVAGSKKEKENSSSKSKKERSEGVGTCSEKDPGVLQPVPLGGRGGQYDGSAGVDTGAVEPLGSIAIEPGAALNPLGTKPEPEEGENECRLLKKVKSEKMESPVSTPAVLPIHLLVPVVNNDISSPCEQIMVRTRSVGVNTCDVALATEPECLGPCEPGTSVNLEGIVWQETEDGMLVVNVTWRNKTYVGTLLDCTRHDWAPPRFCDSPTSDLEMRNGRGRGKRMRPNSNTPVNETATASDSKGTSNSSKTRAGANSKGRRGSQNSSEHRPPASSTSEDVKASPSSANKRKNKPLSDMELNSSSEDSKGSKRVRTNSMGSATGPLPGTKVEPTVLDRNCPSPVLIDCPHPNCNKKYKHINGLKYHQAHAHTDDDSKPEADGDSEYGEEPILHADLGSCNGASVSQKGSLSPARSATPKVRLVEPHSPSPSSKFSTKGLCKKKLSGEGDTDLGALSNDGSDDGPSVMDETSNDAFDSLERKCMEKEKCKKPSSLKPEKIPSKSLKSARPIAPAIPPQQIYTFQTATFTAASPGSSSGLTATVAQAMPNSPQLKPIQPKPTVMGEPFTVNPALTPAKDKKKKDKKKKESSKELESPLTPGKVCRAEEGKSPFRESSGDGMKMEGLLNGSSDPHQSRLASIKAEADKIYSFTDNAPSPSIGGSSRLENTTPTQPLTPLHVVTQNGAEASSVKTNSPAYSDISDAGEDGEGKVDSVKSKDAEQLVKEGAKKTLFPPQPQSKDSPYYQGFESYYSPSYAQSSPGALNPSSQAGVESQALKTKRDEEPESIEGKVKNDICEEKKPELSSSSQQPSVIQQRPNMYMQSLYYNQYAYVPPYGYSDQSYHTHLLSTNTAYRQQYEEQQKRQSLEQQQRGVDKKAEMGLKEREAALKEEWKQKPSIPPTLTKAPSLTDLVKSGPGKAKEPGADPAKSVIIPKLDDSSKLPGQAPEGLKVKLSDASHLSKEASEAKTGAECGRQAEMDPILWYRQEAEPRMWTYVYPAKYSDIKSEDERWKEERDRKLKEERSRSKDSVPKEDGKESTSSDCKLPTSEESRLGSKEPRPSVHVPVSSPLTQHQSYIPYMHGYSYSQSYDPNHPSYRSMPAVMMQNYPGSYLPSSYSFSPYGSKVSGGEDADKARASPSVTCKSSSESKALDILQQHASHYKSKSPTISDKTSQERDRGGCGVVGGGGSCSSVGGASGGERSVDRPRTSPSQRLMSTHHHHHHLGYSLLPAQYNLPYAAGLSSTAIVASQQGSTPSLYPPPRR
Chain of UniProt Q9Y4E6 (Q9Y4E6 whole entry, looked up): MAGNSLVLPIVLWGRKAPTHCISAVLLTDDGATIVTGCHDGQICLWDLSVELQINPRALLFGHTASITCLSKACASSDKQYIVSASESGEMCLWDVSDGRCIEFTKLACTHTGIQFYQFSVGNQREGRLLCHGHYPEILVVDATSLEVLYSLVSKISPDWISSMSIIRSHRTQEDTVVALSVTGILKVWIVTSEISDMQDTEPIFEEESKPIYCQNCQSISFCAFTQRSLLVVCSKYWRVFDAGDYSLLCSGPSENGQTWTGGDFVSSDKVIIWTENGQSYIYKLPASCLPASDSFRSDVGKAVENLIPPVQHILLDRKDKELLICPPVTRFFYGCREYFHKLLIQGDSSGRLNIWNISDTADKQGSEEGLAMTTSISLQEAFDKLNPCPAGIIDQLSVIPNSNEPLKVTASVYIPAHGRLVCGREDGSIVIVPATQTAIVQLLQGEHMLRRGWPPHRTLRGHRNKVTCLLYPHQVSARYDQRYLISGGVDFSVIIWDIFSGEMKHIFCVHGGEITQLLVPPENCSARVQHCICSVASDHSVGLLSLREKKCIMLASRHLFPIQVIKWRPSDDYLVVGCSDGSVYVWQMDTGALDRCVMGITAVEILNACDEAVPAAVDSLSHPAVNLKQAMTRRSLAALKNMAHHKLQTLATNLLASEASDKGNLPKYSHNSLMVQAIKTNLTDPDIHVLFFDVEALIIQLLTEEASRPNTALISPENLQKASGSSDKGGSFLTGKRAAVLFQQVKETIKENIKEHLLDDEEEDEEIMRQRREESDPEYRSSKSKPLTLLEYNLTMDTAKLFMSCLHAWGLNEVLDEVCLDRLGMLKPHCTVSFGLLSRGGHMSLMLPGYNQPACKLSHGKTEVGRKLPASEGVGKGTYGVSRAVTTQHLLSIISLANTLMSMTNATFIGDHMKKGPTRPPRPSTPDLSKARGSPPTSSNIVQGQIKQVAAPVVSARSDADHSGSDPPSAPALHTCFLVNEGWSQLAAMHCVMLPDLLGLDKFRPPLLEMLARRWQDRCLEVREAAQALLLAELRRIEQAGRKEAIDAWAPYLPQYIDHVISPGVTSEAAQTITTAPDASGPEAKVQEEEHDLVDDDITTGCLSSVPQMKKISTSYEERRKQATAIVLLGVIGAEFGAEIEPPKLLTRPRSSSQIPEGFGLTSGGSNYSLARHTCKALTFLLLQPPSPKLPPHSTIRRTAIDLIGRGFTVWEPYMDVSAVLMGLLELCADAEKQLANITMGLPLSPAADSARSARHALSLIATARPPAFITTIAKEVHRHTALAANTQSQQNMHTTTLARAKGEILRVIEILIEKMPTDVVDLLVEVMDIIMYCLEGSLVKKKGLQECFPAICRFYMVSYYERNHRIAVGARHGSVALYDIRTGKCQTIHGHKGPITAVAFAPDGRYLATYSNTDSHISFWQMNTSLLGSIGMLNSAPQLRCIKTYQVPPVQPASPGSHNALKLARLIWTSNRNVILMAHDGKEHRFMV
Chain of UniProt A8MPS7 (A8MPS7 whole entry, looked up): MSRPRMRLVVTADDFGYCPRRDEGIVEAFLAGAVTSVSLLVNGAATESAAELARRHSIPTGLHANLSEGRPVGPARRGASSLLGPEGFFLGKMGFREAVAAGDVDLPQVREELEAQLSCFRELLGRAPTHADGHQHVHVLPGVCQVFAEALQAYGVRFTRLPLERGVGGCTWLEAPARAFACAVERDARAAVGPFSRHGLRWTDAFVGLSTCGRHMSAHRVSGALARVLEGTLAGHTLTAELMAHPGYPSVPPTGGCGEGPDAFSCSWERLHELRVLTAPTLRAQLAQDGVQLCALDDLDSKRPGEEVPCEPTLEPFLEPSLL
Chain of UniProt Q96S55 (Q96S55 whole entry, looked up): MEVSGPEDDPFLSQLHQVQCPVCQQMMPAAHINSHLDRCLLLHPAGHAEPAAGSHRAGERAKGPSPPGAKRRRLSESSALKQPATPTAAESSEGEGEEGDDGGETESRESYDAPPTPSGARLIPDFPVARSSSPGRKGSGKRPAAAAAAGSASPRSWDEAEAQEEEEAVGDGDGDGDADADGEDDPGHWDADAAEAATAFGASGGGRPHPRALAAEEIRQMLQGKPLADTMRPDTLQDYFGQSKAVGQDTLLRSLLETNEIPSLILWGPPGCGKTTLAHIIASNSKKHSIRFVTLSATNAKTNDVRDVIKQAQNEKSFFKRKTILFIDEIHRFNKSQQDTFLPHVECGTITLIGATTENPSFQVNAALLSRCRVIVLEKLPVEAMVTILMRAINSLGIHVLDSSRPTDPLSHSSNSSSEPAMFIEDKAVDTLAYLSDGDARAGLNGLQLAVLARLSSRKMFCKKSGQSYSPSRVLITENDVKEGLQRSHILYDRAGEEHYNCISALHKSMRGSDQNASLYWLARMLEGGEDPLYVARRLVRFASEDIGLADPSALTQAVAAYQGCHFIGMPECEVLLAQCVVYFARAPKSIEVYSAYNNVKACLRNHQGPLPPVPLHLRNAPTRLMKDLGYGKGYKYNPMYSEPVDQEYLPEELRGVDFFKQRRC
Chain of UniProt Q9BRT2 (Q9BRT2 whole entry, looked up): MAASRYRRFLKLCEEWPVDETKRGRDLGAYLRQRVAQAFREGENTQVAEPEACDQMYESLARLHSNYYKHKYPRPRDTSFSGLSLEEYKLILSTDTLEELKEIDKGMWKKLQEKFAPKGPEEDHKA

Row | Target | log2 fold change (nilotinib) | log2 fold change [1] | log2 fold change (dasatinib) | log2 fold change [2] | log2 fold change [3] | log2 fold change (quisinostat) | log2 fold change (tipifarnib) | log2 fold change [4] | log2 fold change [5] | log2 fold change [6] | log2 fold change [7] | log2 fold change (vorinostat) | log2 fold change (silmitasertib) | log2 fold change [8] | log2 fold change (entospletinib)
1 | VPS13C (UniProt Q709C8) | 0.138 | 0.043 | -0.011 | -0.069 | -0.039 | -0.034 | -0.177 | -0.009 | -0.028 | -0.05 | 0.005 | 0.062 | -0.033 | 0.027 | -0.051
2 | ZMYND8 isoform 19 (UniProt Q9ULU4) | -0.011 | -0.056 | -0.019 | 0.022 | 0.036 | -0.073 | -0.025 | -0.004 | 0.009 | 0.043 | 0.059 | -0.224 (active) | 0.029 | 0.006 | -0.02
3 | WRNIP1 (UniProt Q96S55) | -0.008 | 0.002 | -0.018 | -0.05 | 0.066 | -0.035 | -0.02 | 0.053 | -0.008 | -0.001 | -0.011 | -0.521 (active) | 0 | -0.046 | -0.02
4 | UNC13D (UniProt Q70J99) | 0.043 | -0.014 | -0.05 | 0 | 0 | -0.079 | -0.006 | 0.05 | 0.022 | -0.024 | 0.022 | -0.211 (active) | 0.002 | -0.006 | 0.026
5 | XAB2 (UniProt Q9HCS7) | 0.032 | -0.002 | -0.051 | 0.048 | 0.017 | 0.106 | -0.046 | 0.046 | -0.025 | -0.01 | -0.012 | -0.259 (active) | 0.005 | -0.023 | -0.006
6 | ZBTB33 (UniProt Q86T24) | -0.009 | 0.084 | -0.06 | -0.052 | 0.029 | -0.08 | -0.083 | 0.133 | 0 | -0.035 | 0.061 | 0.103 | -0.082 | 0.009 | -0.033
7 | ZFPM1 (UniProt Q8IX07) | 0.036 | -0.075 | -0.087 | 0.042 | 0.095 | -0.189 | 0.044 | 0.034 | -0.082 | -0.018 | -0.009 | -0.251 (active) | 0 | -0.03 | -0.021
8 | UQCC2 (UniProt Q9BRT2) | -0.018 | -0.006 | 0.002 | 0.012 | -0.001 | 0 | 0.058 | -0.076 | -0.005 | 0.018 | -0.019 | 0.121 | -0.021 | -0.06 | -0.039
9 | ZNF609 (UniProt O15014) | -0.14 | -0.023 | -0.014 | 0.001 | -0.044 | -0.006 | 0.01 | 0.061 | -0.015 | 0.003 | 0.184 | -0.309 (active) | 0.041 | -0.013 | -0.026
10 | YME1L1 (UniProt Q96TA2) | 0.011 | -0.06 | 0 | 0.026 | -0.044 | -0.045 | -0.019 | 0.016 | 0.06 | -0.059 | -0.001 | 0.04 | 0.007 | -0.008 | 0.02
11 | VTN (UniProt P04004) | 0.04 | 0.064 | 0.019 | -0.102 | 0 | 0.022 | -0.092 | 0.006 | -0.063 | -0.03 | 0.126 | -0.07 | -0.076 | -0.085 | -0.146
12 | VAMP2 (UniProt P63027) | -0.034 | 0.034 | 0.002 | 0.066 | -0.009 | 0.262 | 0.041 | -0.027 | 0.019 | 0.067 | 0.071 | 0.016 | -0.008 | 0.132 | -0.054
13 | VASP (UniProt P50552) | -0.025 | -0.002 | -0.061 | -0.014 | -0.001 | 0.012 | 0.008 | -0.012 | -0.006 | 0.013 | 0.035 | 0.015 | 0.015 | 0.01 | -0.013
14 | VPS18 (UniProt Q9P253) | -0.013 | -0.029 | -0.016 | 0.003 | -0.005 | -0.018 | -0.05 | 0.029 | 0.01 | -0.019 | -0.016 | -0.386 (active) | 0.04 | 0.015 | -0.006
15 | YDJC (UniProt A8MPS7) | -0.027 | 0.045 | -0.1 | -0.044 | -0.02 | -0.03 | -0.045 | -0.001 | 0.021 | 0.074 | 0.048 | -0.443 (active) | 0.023 | -0.051 | 0.051
16 | WDR7 (UniProt Q9Y4E6) | 0.001 | -0.018 | -0.088 | -0.011 | 0.003 | -0.016 | -0.032 | 0.014 | 0.007 | -0.03 | -0.01 | -0.236 (active) | 0.032 | 0.01 | -0.017
17 | VPS4A (UniProt Q9UN37) | -0.011 | 0.008 | -0.075 | 0.002 | 0.056 | -0.027 | 0.023 | 0.019 | 0.004 | -0.011 | -0.026 | -0.356 (active) | 0.059 | -0.013 | 0.038
18 | WDR62 isoform 4 (UniProt O43379) | -0.001 | 0.003 | -0.026 | 0 | 0.022 | -0.103 | -0.051 | 0.031 | -0.02 | -0.031 | 0.045 | -0.423 (active) | 0.01 | -0.014 | -0.016
19 | ZMYM2 (UniProt Q9UBW7) | -0.04 | 0.001 | -0.023 | -0.007 | 0.035 | -0.082 | 0.08 | 0.056 | 0.099 | -0.033 | -0.125 | -0.609 (active) | 0.034 | 0.019 | 0.069
20 | UTP18 (UniProt Q9Y5J1) | 0.059 | -0.009 | 0.005 | -0.179 | -0.03 | -0.034 | -0.002 | 0.058 | -0.016 | 0.074 | 0.045 | -0.078 | -0.014 | 0.029 | -0.136
21 | USP48 isoform 8 (UniProt Q86UV5) | 0.018 | 0.008 | 0.001 | 0 | 0.015 | -0.04 | -0.011 | 0.008 | -0.001 | -0.024 | 0.014 | -0.474 (active) | 0.009 | -0.022 | 0.021
